We go through 40 compounds from PubChem BioAssay AID602358 (National Center for Advancing Translational Sciences (NCATS), 2012).

Inconclusive results are not listed. Active and inactive are the calls of the source. Calls come from the whole dose curve; as a rule, active = well fitted inhibition curve with a large enough effect; inconclusive = small, poorly fitted or top-dose-only effect; inactive = flat fitted curve, though single readings scatter.

In this assay the target is Luciferin 4-monooxygenase (Photinus pyralis) (UniProt P08659). Description: FLuc inhibitory activity for the follow-up compounds in a biochemical assay with Km concentrations of substrate and 500microM CoASH. Particulars: purified FLuc, Km substrates + 500 uM CoASH, luminescence; series mostly up to 57.5 µM; activity change, negative = inhibition: at the top concentration. An excerpt: NCGC Assay Overview: Firefly (Photinus pyralis) luciferase is one of the most commonly used transcriptional reporters. It is considered one of the more dynamically responsive reporters - that is, responsive to changes in reporter transcription - as it requires no post-translational modifications and is enzymatically active directly after protein synthesis (Wood, 1998). With no endogenous expression in mammalian cells and without the requirement of external excitation, it offers very little background signal, thus generally providing excellent signal to background for most assays. Previous profiling work to determine the prevalence of compounds that affect FLuc enzymatic activity (PubChem AID 411) identified that ~3% of the MLSMR library (then at ~72K) inhibited FLuc. […] Of the compounds identified in this profile that inhibited FLuc, 151 compounds were selected for further analysis, in an effort to better understand their mode of inhibiting FLuc. The assay described here was to determine the activity of the compounds in an FLuc assay that contained KM concentrations of substrates and 500uM CoASH.
Sequence of Luciferin 4-monooxygenase (Photinus pyralis) (P08659 whole entry, looked up): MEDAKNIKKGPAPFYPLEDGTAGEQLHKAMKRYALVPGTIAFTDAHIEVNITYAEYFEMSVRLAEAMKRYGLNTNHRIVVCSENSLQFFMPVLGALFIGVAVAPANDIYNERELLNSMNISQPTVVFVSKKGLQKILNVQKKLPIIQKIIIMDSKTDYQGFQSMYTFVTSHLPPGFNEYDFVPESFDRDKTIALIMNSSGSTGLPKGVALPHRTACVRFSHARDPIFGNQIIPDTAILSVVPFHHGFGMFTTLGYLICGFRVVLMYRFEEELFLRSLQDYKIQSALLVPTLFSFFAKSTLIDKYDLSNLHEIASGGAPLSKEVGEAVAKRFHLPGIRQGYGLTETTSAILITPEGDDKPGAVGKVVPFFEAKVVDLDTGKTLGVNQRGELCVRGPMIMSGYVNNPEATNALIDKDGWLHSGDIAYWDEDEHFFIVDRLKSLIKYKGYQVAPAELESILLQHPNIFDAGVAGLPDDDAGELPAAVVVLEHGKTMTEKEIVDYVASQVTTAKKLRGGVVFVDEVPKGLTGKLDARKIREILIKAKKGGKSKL
NCGC Assay Protocol Summary: Reagents: 50mM Tris acetate, pH 7.5; 10mM Mg acetate; 10uM D-luciferin (Sigma #L9504); 10uM ATP; 0.01% Tween-20; 0.05% BSA; 10nM P. pyralis luciferase (Sigma #L9506); 500 uM CoASH Control compounds used were two known firefly luciferase inhibitors (3-(5-(3-chlorophenyl)-1,2,4-oxadiazol-3-yl)benzoic acid and 5-(2-fluorophenyl)-3-phenyl-1,2,4-oxadiazole), and DMSO. Three microliters containing firefly luciferase substrates in buffer (final concentrations: 50mM Tris acetate, pH 7.5, 10mM Mg acetate, 0.01% Tween-20, 0.05% BSA, 10uM D-luciferin, 10uM ATP, and 500 uM CoASH) are dispensed into each well of a Greiner white, solid-bottom 1536-well format plate using a flying reagent dispenser (FRD). These assay plates were then treated with 23nL of compound or DMSO using a Kalypsys pin tool, which allows for delivery of a 12-point intraplate titration of each compound to the assay plate (quantitative HTS), with a final compound concentrations ranging from approximately ~60uM to 0.3nM. One microliter of firefly luciferase in 500mM Tris-acetate buffer was then delivered by FRD to each well for a final enzyme concentration of 10nM. Luciferase activity was then measured using a ViewLux CCD imager (PerkinElmer), with an average exposure time of 2-30 seconds (2X binning, medium/high gain).
Turning to `Cc1c(NC(=O)c2cccs2)cccc1-c1nc2ccccc2s1`, the Potency was 3.26 µM (active). Same read-out and setting: with `Nc1ccccc1-c1nc2ccccc2s1` the figure was 3.26 µM (active); with `O=C(O)c1ccc(NC(=O)c2ccccc2NC(=O)c2ccccc2Br)cc1`, 16.3 µM (active); with `O=C(Nc1ccccc1C(=O)O)c1ccc(NC(=O)C2CC2)cc1`, 0.73 µM (active). For the compound `CC(C)Oc1ccc(C(=O)Nc2ccc(-c3nc4ccccc4s3)cc2)cc1`, the “activity change, negative = inhibition” value was -11.1% (inactive).

Consider `O=C(Nc1ccccc1C(=O)Nc1ccccc1C(=O)O)c1ccccc1`, for which the Potency was 10.3 µM (active).

On to `O=C(Nc1ccccc1C(=O)O)c1ccccc1`, for which the Potency is 23.1 µM (active). On to `Nc1ccc(-c2nc3cc(N)ccc3s2)cc1`, for which the Potency was 0.259 µM (active). Same read-out and setting: then `CCOc1ccc2nc(NC(=O)Cc3cccs3)sc2c1`, with 5.8 µM (active); and `O=C(Nc1ccccc1C(=O)O)c1ccc(NC(=O)C2CCCCC2)cc1`, with 5.17 µM (active). On the same count and under the same terms, then `COc1ccc(C(=O)Nc2nc3ccc(OC)cc3s2)cc1`, with 0.58 µM (active). The same measure, in the same setting: with `CCOc1ccc(C(=O)Nc2ccccc2C(=O)O)cc1` the figure was 0.41 µM (active); with `CC(=O)Oc1ccc(C(=O)Nc2ccccc2C(=O)Nc2cccc(C(=O)O)c2)cc1`, 2.59 µM (active). With `Cc1ccc(C(=O)Nc2cccc(C(=O)O)c2)cc1S(=O)(=O)N1CCOCC1`, the Potency is 20.6 µM (active). In the case of `COc1cc(OC)cc(-c2nc3ccccc3s2)c1`, the Potency is 3.66 µM (active). Take `O=C(Nc1c(Cl)cc(Cl)cc1-c1nc2ccccc2s1)c1ccc(Br)o1`: the “activity change, negative = inhibition” value is -5.98% (inactive). Take `Cc1ccc2sc(-c3ccc(NC(=O)c4cc(-n5cnnc5)ccc4Cl)cc3)nc2c1`: the Potency was 1.63 µM (active). Regarding `COc1ccc2nc(NC(=O)CCc3ccc(OC)c(OC)c3)sc2c1`, the “activity change, negative = inhibition” value is -17.3% (inactive).

For the compound `Nc1ccc(C(=O)Nc2ccccc2C(=O)O)cc1`, the Potency was 3.26 µM (active). Still for that read-out and setting: with `O=C(Nc1cccc(-c2nc3ccccc3s2)c1)c1cc(-n2cnnc2)ccc1Cl` the figure was 3.66 µM (active); with `COc1ccc2nc(NC(=O)c3ccc4ncsc4c3)sc2c1`, 0.651 µM (active); with `O=C(O)c1ccccc1NC(=O)c1ccccc1Nc1ccccc1`, 9.19 µM (active). For the compound `COc1ccc(-c2nc3ccccc3s2)cc1O`, the Potency is 0.0326 µM (active). With `COc1ccc(NS(=O)(=O)c2cccc(C(=O)Nc3ccccc3C(=O)O)c2)cc1`, the “activity change, negative = inhibition” value is -13.2% (inactive). Take `O=C(O)c1cccc(NC(=O)c2cccc(NC(=O)C3CCCO3)c2)c1` (stereo not given): the Potency is 18.3 µM (active). Still for that read-out and setting: with `COc1ccc2nc(NC(=O)c3cccc(S(=O)(=O)N4CCOCC4)c3)sc2c1` the figure was 14.6 µM (active); with `COc1ccc(C(=O)Nc2ccccc2C(=O)Nc2ccccc2C(=O)O)cc1`, 0.116 µM (active); with `COc1ccc2nc(NC(=O)c3cnccn3)sc2c1`, 0.919 µM (active). Consider `O=C(Cc1ccccc1)Nc1ccccc1C(=O)Nc1ccc(C(=O)O)cc1`, for which the “activity change, negative = inhibition” value was -13.8% (inactive).

With `Cc1c(NC(=O)c2cc(-n3cnnc3)ccc2Cl)cccc1-c1nc2ccccc2s1`, the Potency is 0.231 µM (active). Still for that read-out and setting: with `CCn1c(C)nc2cc(-c3nc4n(n3)Cc3ccccc3-4)ccc21` the figure was 0.0146 µM (active); with `CCCC(=O)Nc1nc2ccc(OCC)cc2s1`, 10.3 µM (active); with `Nc1ccc(-c2nc3ccc(C(=O)O)cc3s2)cc1`, 0.146 µM (active). Still for that read-out and setting: then `CCOc1ccc2nc(NC(=O)c3ccoc3C)sc2c1`, with 0.183 µM (active); and `C/C(=N\NC(=O)c1ccccc1NC(=O)c1ccc(Cl)cc1)c1ccncc1`, with 0.0046 µM (active).

As for `O=C(Nc1ccc(-c2nc3ccccc3s2)cc1)C1=COCCO1`, the Potency is 0.0259 µM (active).

For `O=C(Nc1ccccc1C(=O)O)c1cccc(S(=O)(=O)N2CCCC2)c1`, the Potency is 18.3 µM (active).

On to `Cc1ccc(C(=O)O/N=C(\N)c2ccccn2)c(Cl)c1`, for which the Potency is 0.0046 µM (active). On to `O=C(O)c1cccc(NC(=O)c2cccc(S(=O)(=O)Nc3cccc(F)c3)c2)c1`, for which the “activity change, negative = inhibition” value is -7.88% (inactive).

On to `Cc1ccc2sc(-c3ccc(N)cc3)nc2c1`, for which the Potency was 0.0411 µM (active).
